PubChem BioAssay AID1159580 (chemical genetic matrix, 2015)
“And” between values parts separate entries of the source, which are not always exact repeats. Equal entries are not always repeated. In all, about 5,500 compounds went through this assay and about 2,000 (36%) were called active. Not shown: some 18% with an inconclusive outcome. No stated cut-off is given here; in the data, active means normalized growth mostly below about 0.91 (no sharp cut-off); inconclusive means no clear call, values can overlap the other calls; inactive means mostly above about 0.92. The list shows a part of the results.

Assay: chemical genetic growth profiling, strain panel (AID 1159580);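 further: tested at 20 µM; growth read once vehicle control cultures reached saturation at 30 °C; 1 = growth at the plate median or of vehicle wells; lower values mean less growth of the strain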
Conditions: S. cerevisiae deletion strains, growth OD

Measured: normalized growth

O=c1cccc2n1C[C@H]1CNCC2C1
inactive: locus YAL021C, strain ccr4, hits give low values 1 | locus YAL026C, strain drs2, hits give low values 1.01 | locus YAL030W, strain snc1, hits give low values 1.01 | locus YBL061C, strain skt5, hits give low values 1.01 | locus YBR009C, strain hhf1, hits give low values 0.982 | locus YBR021W, strain FUR4, hits give low values 1.03 | locus YBR023C, strain chs3, hits give low values 0.999 | locus YBR171W, strain sec66, hits give low values 0.997 | locus YBR229C, strain ROT2, hits give low values 1 | locus YBR231C, strain swc5, hits give low values 1.02 | locus YBR279W, strain paf1, hits give low values 1 | locus YCL011C, strain gbp2, hits give low values 0.99 | locus YCL016C, strain dcc1, hits give low values 0.973 | locus YCL029C, strain bik1, hits give low values 0.985 | locus YCL061C, strain MRC1, hits give low values 0.987 | locus YCL069W, strain vba3, hits give low values 1 | locus YCR088W, strain abp1, hits give low values 1 | locus YDL005C, strain med2, hits give low values 1.01 | locus YDL035C, strain GPR1, hits give low values 0.988 | locus YDL040C, strain nat1, hits give low values 1.01 | locus YDL074C, strain BRE1, hits give low values 0.984 | locus YDL101C, strain DUN1, hits give low values 1.01 | locus YDL134C, strain PPH21, hits give low values 1.03 | locus YDL185W, strain tfp1, hits give low values 0.955 | locus YDL192W, strain arf1, hits give low values 0.987 | locus YDR001C, strain nth1, hits give low values 1.01 | locus YDR069C, strain doa4, hits give low values 1.01 | locus YDR101C, strain arx1, hits give low values 0.966 | locus YDR137W, strain rgp1, hits give low values 1.02 | locus YDR150W, strain NUM1, hits give low values 1 | locus YDR159W, strain sac3, hits give low values 1 | locus YDR162C, strain NBP2, hits give low values 1.01 | locus YDR195W, strain ref2 0.999 | locus YDR297W, strain sur2, hits give low values 0.999 | locus YDR318W, strain mcm21, hits give low values 0.996 | locus YDR334W, strain swr1, hits give low values 0.999 | locus YDR335W, strain msn5, hits give low values 1.01 | locus YDR388W, hits give low values 0.992 | locus YDR392W, strain spt3, hits give low values 0.899 | locus YDR502C, strain sam2, hits give low values 1 | locus YEL003W, strain gim4, hits give low values 1 | locus YEL037C, strain rad23, hits give low values 1.01 | locus YEL061C, strain CIN8 (second series), hits give low values 1.01 | locus YEL061C, strain CIN8, hits give low values 1.01 | locus YER015W, strain faa2, hits give low values 1.01 | locus YER016W, strain bim1, hits give low values 1.01 | locus YER110C, hits give low values 0.974 | locus YER111C, strain swi4, hits give low values 0.985 | locus YER155C, strain BEM2 (second series), hits give low values 0.974 | locus YER155C, strain BEM2, hits give low values 1 | locus YER167W, strain BCK2, hits give low values 1 | locus YFR010W, strain ubp6, hits give low values 1.02 | locus YGL078C, strain dbp3, hits give low values 0.982 | locus YGL086W, strain mad1, hits give low values 0.965 | locus YGL167C, strain pmr1, hits give low values 0.994 | locus YGL173C, strain kem1, hits give low values 0.998 | locus YGL227W, strain vid30, hits give low values 1.01 | locus YGL240W, strain doc1, hits give low values 1.05 | locus YGL248W, strain PDE1, hits give low values 1.03 | locus YGL253W, strain hxk2, hits give low values 1.01 | locus YGR078C, strain PAC10, hits give low values 1.03 | locus YGR135W, strain pre9, hits give low values 1.02 | locus YGR252W, strain gcn5, hits give low values 1.1 | locus YHR013C, strain ard1, hits give low values 0.98 | locus YHR027C, strain rpn1, hits give low values 1.01 | locus YHR030C, strain SLT2, hits give low values 0.997 and 1.01 | locus YHR079C, strain IRE1 (second series), hits give low values 0.966 | locus YHR079C, strain IRE1, hits give low values 1.04 | locus YHR094C, strain hxt1, hits give low values 0.995 | locus YHR129C, strain ARP1, hits give low values 1 | locus YHR142W, strain chs7, hits give low values 0.991 | locus YHR200W, strain rpn10, hits give low values 0.979 | locus YIL066C, strain RNR3, hits give low values 1.02 | locus YIL073C, strain SPO22, hits give low values 0.947 | locus YIL125W, strain kgd1, hits give low values 0.987 | locus YIR030C, strain dcg1, hits give low values 0.992 | locus YJL092W, strain hpr5, hits give low values 1 | locus YJL095W, strain BCK1 (second series), hits give low values 1 | locus YJL095W, strain BCK1, hits give low values 1.07 and 1.01 | locus YJL115W, strain asf1, hits give low values 0.998 | locus YJL129C, strain trk1, hits give low values 1 | locus YJL134W, strain LCB3, hits give low values 0.999 | locus YJL154C, strain vps35, hits give low values 0.997 | locus YJL164C, strain tpk1, hits give low values 1 | locus YJL166W, strain qcr8, hits give low values 0.98 | locus YJL168C, strain set2, hits give low values 0.984 | locus YJL187C, strain SWE1 (second series), hits give low values 1.01 | locus YJL187C, strain SWE1, hits give low values 1.01
